Where “and” joins values, the source holds several entries; their conditions need not be identical. Equal values may be shown once. Calls of active or inactive are those of the source.
Each compound was assayed on wheat germ agglutinin (Triticum aestivum), Alexa647-labelled (assay: wheat germ agglutinin binders on compound microarrays, profiling panel, artefact control for SMM control-protein annotation, biochemical, small-molecule microarray, 635/667 nm fluorescence (AID 1140;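 also: score merges 667 nm feature emission with signal to noise over triplicate slides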)). Settings: WGA-A647 binding, 635 nm fluorescence, higher = more signal.

Q: Which composite z-score does the source give for C#CCN1C(/C=C/c2ccccc2)C(=O)OC[C@H]1c1ccccc1 (stereo not given in full) here?
A: -0.19 and 0.017

Q: For COC(=O)[C@@]1(Cc2ccccc2)[C@H]2c3cc(C(=O)N(C)C)n(Cc4ccc(C)c(F)c4F)c3C[C@H]2CN1C(=O)c1ccccc1, which composite z-score is on record?
A: 0.899 and 1.03

Q: For CCOC(=O)[C@@H]1CC2O[C@]23C[C@@H]1C(=O)N1CCC[C@@H]1[C@H]3O[Si](C)(C)C(C)(C)C (stereo not given in full), which composite z-score is on record?
A: -0.616 and -0.276

Q: How did the composite z-score turn out when C=CCN(CCCCC)C(=O)C(c1cccs1)N(C(=O)/C=C\C(=O)O)c1ccc(CCO)cc1 (stereo not given) was run?
A: -0.573 and -0.325

Q: Which composite z-score does the source give for CC(CO)N1C(=O)[C@@H]2C3C(=O)OCCC=C[C@H]3OC23C=CCN(c2ccc4ccccc4c2)C(=O)[C@@H]13 (stereo not given in full) here?
A: -0.388 and 0.771

What follows are compounds tested against Luciferin 4-monooxygenase (Photinus pyralis) (UniProt P08659) (assay: firefly luciferase enzyme inhibitors, primary screen, biochemical, luminescence, purified enzyme, 2006 set (AID 1141;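 also: cell-free assay with purified firefly luciferase at 100 ng per well in PBS; test concentration not given here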)). Settings: SteadyGlo luminescence, 30 min, higher = more signal, called active from +8 up or from −8 down.
Chain of Luciferin 4-monooxygenase (Photinus pyralis) (P08659 whole entry, looked up): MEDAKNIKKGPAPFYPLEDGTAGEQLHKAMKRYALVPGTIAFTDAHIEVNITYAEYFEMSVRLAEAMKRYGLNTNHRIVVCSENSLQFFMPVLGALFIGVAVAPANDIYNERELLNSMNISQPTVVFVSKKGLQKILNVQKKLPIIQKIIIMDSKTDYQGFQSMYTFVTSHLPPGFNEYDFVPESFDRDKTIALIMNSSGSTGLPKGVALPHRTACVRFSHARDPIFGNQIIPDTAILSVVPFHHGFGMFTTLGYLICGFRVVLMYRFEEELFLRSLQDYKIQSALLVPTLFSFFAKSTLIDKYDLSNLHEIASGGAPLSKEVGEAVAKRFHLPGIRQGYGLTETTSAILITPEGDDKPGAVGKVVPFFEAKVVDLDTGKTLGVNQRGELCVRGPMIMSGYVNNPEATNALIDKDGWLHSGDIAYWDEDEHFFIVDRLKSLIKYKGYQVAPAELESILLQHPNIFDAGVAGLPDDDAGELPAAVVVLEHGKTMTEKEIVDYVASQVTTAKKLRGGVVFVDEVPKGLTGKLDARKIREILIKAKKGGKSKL

Q: How did the z-score turn out when C=CCN(CCCC)C(=O)C(c1cccs1)N(CCOCCO)C(=O)/C=C\C(=O)O (stereo not given) was run?
A: -0.417 (inactive) and -0.714 (inactive)

Q: For CC(C)[Si]1(C(C)C)OCc2cc(CCCc3cc4c(c(CCc5ccccc5)n3)[Si](C(C)C)(C(C)C)OC4)nc(CCc3ccccc3)c21, which z-score is on record?
A: -1.11 (inactive) and 0.714 (inactive)

Q: Which z-score does the source give for O=C1[C@H]2[C@H]3[C@H](O)[C@H](O)CC(=NOCc4ccccc4)[C@H]3CC[C@H]2C(=O)N1Cc1ccccc1 here?
A: 0.983 (inactive)

Q: Which z-score does the source give for C=CCN(C(=O)C1N(CCOCCO)C(=O)C2C(C(=O)O)C3C=CC21O3)c1ccc(OC)cc1 (stereo not given) here?
A: -0.505 (inactive) and -0.392 (inactive)

Q: Which z-score does the source give for C=CCN(CCCCC)C(=O)C(c1cccs1)N(C(=O)/C=C\C(=O)O)c1c(Cl)cccc1CO (stereo not given) here?
A: -0.0903 (inactive) and -0.46 (inactive)

Q: Which z-score does the source give for C=C[C@@H](OC)[C@H](O)c1ccc(OCCO)cc1 here?
A: -3.43 (inactive) and -3.1 (inactive)

Q: How did the z-score turn out when CC(=O)OC[C@H]1O[C@H](C#CC(C)(C)C)C=C[C@@H]1OC(C)=O was run?
A: -1.22 (inactive)

Q: C[N+](C)(C)CCCCCCNC(=O)[C@H]1C[C@H]2C(=O)N[C@@H](CCCC[N+](C)(C)C)C(=O)N2[C@H]1c1ccc(O)cc1 was tested. Which z-score did it give?
A: 1.03 (inactive) and 0.485 (inactive)

Q: How did the z-score turn out when COc1ccc(-c2ccc3c(n2)CCCN3CC(O)CN2CCCc3nc(-c4ccc(Br)cc4)ccc32)cc1 (stereo not given) was run?
A: -0.254 (inactive) and 0.147 (inactive)

Q: How did the z-score turn out when CC(CO)N1C(=O)[C@@H]2C3C(=O)OCCC=C[C@H]3OC23C=CCN(Cn2nnc4ccccc42)C(=O)[C@@H]13 (stereo not given in full) was run?
A: 0.0511 (inactive) and 0.399 (inactive)

Q: Which z-score does the source give for C[C@@]1([C@@H](NC(=O)Cc2ccccc2)c2ccc(-c3ccccc3)cc2)C[C@H]1C1CCCCC1 here?
A: 0.393 (inactive) and 0.406 (inactive) and 1.92 (inactive)

Q: Which z-score does the source give for C=CCN(CCCC)C(=O)C(c1cccs1)N(C(=O)/C=C\C(=O)O)c1c(Cl)cccc1CO (stereo not given) here?
A: 1.01 (inactive) and 0.833 (inactive)

Q: How did the z-score turn out when C=C[C@@H](C)[C@@H](O)c1ccc(OCCO)cc1 was run?
A: -5.97 (inactive) and -7.19 (inactive)

Q: C=CCN(CCCCC)C(=O)C(c1cccs1)N(CCOCCO)C(=O)/C=C\C(=O)O (stereo not given) was tested. Which z-score did it give?
A: -4.23 (inactive) and -3.13 (inactive)

Q: How did the z-score turn out when CC(C)CCN1CCc2nc(-c3ccccc3)c3c(c2C1)CO[C@@H](C)C3 was run?
A: -1.17 (inactive)

Q: For C=CCN(CCCC)C(=O)C1N(c2ccc(CCO)cc2)C(=O)C2C(C(=O)O)C3C=CC21O3 (stereo not given), which z-score is on record?
A: 1.5 (inactive) and -1.51 (inactive)

Q: C=C[C@H](OC)[C@@H](O)c1ccc(OCCO)cc1 was tested. Which z-score did it give?
A: -0.117 (inactive) and -1.75 (inactive)

Q: C=C[C@H](C)[C@H](O)c1ccc(O)c2ccccc12 was tested. Which z-score did it give?
A: -1 (inactive) and -2.28 (inactive)

Q: For COC(=O)C1=C(C)N(Cc2ccccc2)[C@]23O[C@](C(=O)OC)(C(=O)N2[C@@H]1c1ccccc1)[C@H]1C(=O)N(c2ccccc2)C(=O)[C@H]13, which z-score is on record?
A: -0.207 (inactive) and -0.978 (inactive)

Q: For CN1C(=O)C2CC=C([C@H]3Oc4ccccc4S(=O)(=O)N4CCC[C@@H]34)CC2C1=O (stereo not given in full), which z-score is on record?
A: 0.156 (inactive) and 0.737 (inactive)

Q: How did the z-score turn out when CC(C)=NOC[C@@H](O)COCc1ccco1 was run?
A: -1.28 (inactive)

Q: How did the z-score turn out when CCOC(=O)NN=C1C[C@@H](O)[C@@H](O)[C@@H]2[C@@H]3C(=O)N(Cc4ccccc4)C(=O)[C@@H]3CC[C@@H]12 was run?
A: 0.66 (inactive)

Q: Which z-score does the source give for COC(=O)C1=C(C)N(Cc2ccccc2)[C@]23O[C@](C(=O)OC)(C(=O)N2[C@@H]1c1ccccc1)[C@H]1CCCC(=O)[C@H]13 here?
A: -0.5 (inactive) and 0.264 (inactive)

Q: Which z-score does the source give for C#CCCCON=C1C[C@@H](O)[C@@H](O)[C@@H]2[C@@H]3C(=O)N(C4CCCCC4)C(=O)[C@@H]3CC[C@H]12 here?
A: -1.01 (inactive)

Q: For C=C[C@@H](OC)[C@H](O)c1ccc(OC)c(O)c1, which z-score is on record?
A: 0.318 (inactive) and -0.905 (inactive)

Q: Which z-score does the source give for CC(C)=NOCc1ccc(-c2cn([C@@H]3COC[C@H]3O)nn2)cc1 here?
A: -1.12 (inactive)

Q: Which z-score does the source give for CO[C@@H]1C=CCC(=O)N2CCC[C@H]2C(=O)OC[C@H](C)C(=O)OC[C@H]1C here?
A: -1.87 (inactive)

Q: With CCCCCN1CC=CC23O[C@@H]4C=CCCOC(=O)C4[C@H]2C(=O)N(C(C)CO)[C@@H]3C1=O (stereo not given in full) as the compound, how does the z-score read?
A: 0.328 (inactive) and 0.283 (inactive)

Q: For COC(=O)[C@@]1(Cc2ccc(OC)cc2)[C@H]2c3cc(C(=O)N(C)C)n(Cc4ccc(O)c(OC)c4)c3C[C@H]2CN1C(=O)c1ccccc1, which z-score is on record?
A: 1.75 (inactive) and 1.08 (inactive)

Q: C=CCN(Cc1ccccc1)C(=O)C(c1cccs1)N(C(=O)/C=C\C(=O)O)c1ccc(CCO)cc1 (stereo not given) was tested. Which z-score did it give?
A: 0.666 (inactive) and 0.381 (inactive)

Q: Which z-score does the source give for CCN1C(=O)[C@H]2[C@H]3[C@H](O)[C@H](O)CC(=NOC)[C@@H]3CC[C@H]2C1=O here?
A: -0.554 (inactive)

Q: C[N+](C)(C)CCCCNC(=O)[C@@H]1C[C@@H]2C(=O)N[C@@H](CCCC[N+](C)(C)C)C(=O)N2[C@@H]1c1cccc(OCCO)c1 was tested. Which z-score did it give?
A: -1.56 (inactive) and -1.48 (inactive)

Q: With CO[C@H]1COC(=O)CC=C[C@H](C)[C@H](OC)COC(=O)[C@@H](C)COC(=O)CC=C[C@@H]1C as the compound, how does the z-score read?
A: -0.882 (inactive) and -1.16 (inactive)

Q: With Cc1cc2c(nc1C)CCCN2CC(O)CN1CCCc2nc(-c3ccc(Br)cc3)ccc21 (stereo not given) as the compound, how does the z-score read?
A: -0.104 (inactive) and -0.176 (inactive)

Q: For COC(=O)C1=C(C)N(Cc2ccccc2)C2=C(C(=O)c3ccccc3)[C@H](c3ccccc3)[C@@](O)(C(=O)OC)C(=O)N2[C@@H]1c1ccccc1, which z-score is on record?
A: -1.49 (inactive) and -0.0191 (inactive)

Q: With C#CCN1C(/C=C/c2ccccc2)C(=O)OC[C@H]1c1ccccc1 (stereo not given in full) as the compound, how does the z-score read?
A: -0.415 (inactive) and 0.754 (inactive)

Q: Which z-score does the source give for COC(=O)[C@@]1(Cc2ccccc2)[C@H]2c3cc(C(=O)N(C)C)n(Cc4ccc(C)c(F)c4F)c3C[C@H]2CN1C(=O)c1ccccc1 here?
A: -1.27 (inactive) and 0.773 (inactive)

Q: With CCOC(=O)[C@@H]1CC2O[C@]23C[C@@H]1C(=O)N1CCC[C@@H]1[C@H]3O[Si](C)(C)C(C)(C)C (stereo not given in full) as the compound, how does the z-score read?
A: 0.316 (inactive) and 0.32 (inactive)

Q: With C=CCN(CCCCC)C(=O)C(c1cccs1)N(C(=O)/C=C\C(=O)O)c1ccc(CCO)cc1 (stereo not given) as the compound, how does the z-score read?
A: -1.24 (inactive) and -0.887 (inactive)

Q: How did the z-score turn out when CC(CO)N1C(=O)[C@@H]2C3C(=O)OCCC=C[C@H]3OC23C=CCN(c2ccc4ccccc4c2)C(=O)[C@@H]13 (stereo not given in full) was run?
A: -0.618 (inactive) and -0.657 (inactive)
